An excerpt weighted towards active compounds, which were near 2.6% of everything screened.
Cruzain inh Det: qHTS Assay for Promiscuous and Specific Inhibitors of Cruzain (with detergent). Cruzipain (Trypanosoma cruzi), P25779. purified cruzain, Z-FR-AMC fluorescence, 0.01% Triton. Potency, µM, actives largely listed as inhibitors. actives 0.43% (n = 200,000). AID 1478, 2009; also: nearly all actives have a fitted effect of over 40% in size
Target sequence (P25779 123-467 limits assumed): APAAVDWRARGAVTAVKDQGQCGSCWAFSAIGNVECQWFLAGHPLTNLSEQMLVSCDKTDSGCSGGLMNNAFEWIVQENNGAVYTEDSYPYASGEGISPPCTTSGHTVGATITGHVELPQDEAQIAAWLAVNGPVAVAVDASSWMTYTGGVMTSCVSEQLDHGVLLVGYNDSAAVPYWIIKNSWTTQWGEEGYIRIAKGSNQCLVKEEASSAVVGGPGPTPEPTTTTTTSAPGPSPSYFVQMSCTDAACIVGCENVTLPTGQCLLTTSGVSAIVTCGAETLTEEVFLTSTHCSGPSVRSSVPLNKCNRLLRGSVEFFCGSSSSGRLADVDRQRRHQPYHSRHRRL
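Steps: dispense cruzain (1.5 nM final) in acetate buffer pH 5.5 with DTT and 0.01% Triton X-100; pin-transfer compounds; incubate 15 min RT; add Z-FR-AMC (2 uM final); read fluorescence every 30 s, using the 60 s intensity change.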
Cruzain inh noDet: qHTS Assay for Promiscuous and Specific Inhibitors of Cruzain (without detergent); Cruzipain (Trypanosoma cruzi), P25779; purified cruzain, Z-FR-AMC fluorescence, no detergent; Potency, µM, hits mostly inhibitors; actives 2.3% (n = 200,000); AID 1476, 2009; also: nearly all actives have a fitted effect of over 40% in size
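Purified cruzain at 1.5 nM, pre-incubated 15 min with compound at room temperature in 100 mM sodium acetate pH 5.5, 5 mM DTT, 0.00005% Triton X-100. Reaction started with 2 uM Z-FR-AMC; AMC fluorescence increase over 60 s gives rate.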
Hits are given with their value; i = inactive; ? = inconclusive. Calls follow the shape of the dose curve; as a rule, active = well fitted curve in the direction sought with a large enough effect; inconclusive = small, poorly fitted or top-dose-only effect, or another doubt; inactive = no such curve, though single readings can be large; an effect the other way counts as inactive or inconclusive.

SMILES	Cruzain inh Det	Cruzain inh noDet
CSCCC(NC(=O)c1cccc([N+](=O)[O-])c1)c1nc2ccccc2[nH]1 (stereo not drawn)	i	?
O=C(Nc1nc(-c2cccnc2)cs1)c1ccc(S(=O)(=O)N2CCOCC2)cc1	i	i
CCOc1cccc(C2c3[nH]c4ccccc4c3CCN2C(=O)CSc2ccccc2)c1 (stereo not drawn)	i	?
Cc1ccc(SCC(=O)Nc2ccc(N3CCN(c4ccccc4)CC3)c(F)c2)cc1	i	10µM
COc1ccc(-c2nsc(NC(=O)c3oc4cc(C)c(C)cc4c3C)n2)cc1	i	i
Cc1ccc(Nc2nc3ccccc3s2)c(C)c1	i	i
Cc1ccc(OCc2nc(-c3ccc(-n4cccc4)cc3)no2)cc1C	i	25µM
CCOC(=O)N1CCN(C2CC(=O)N(c3ccc(C)cc3)C2=O)CC1 (stereo not drawn)	i	i
CCC(=O)N1CCc2cc(S(=O)(=O)NC(Cc3ccccc3)C(=O)Nc3ccc(Cl)cc3)ccc21 (stereo not drawn)	i	i
CCSc1ncc(Cl)c(C(=O)N(Cc2ccc(C(C)(C)C)cc2)C2CCS(=O)(=O)C2)n1 (stereo not drawn)	i	i
C[C@@H](C(=O)Nc1ccc2ccccc2c1)[C@@H]1C[C@@]1(C)[C@@H](NS(=O)(=O)c1ccccc1)c1ccccc1	i	?
CC(=O)NCCC(=O)Nc1sc2c(c1-c1nc3ccccc3[nH]1)CCCC2	i	i
COc1ccc(/C=C2\SC(=S)N(CC(=O)Nc3nnc(C)s3)C2=O)cc1	i	16µM
Cc1ccc(NC(=O)C2CCCN(c3nnc(-n4c(C)ccc4C)s3)C2)c(C)c1 (stereo not drawn)	i	i
CCOC(=O)CNC(=O)O[C@@H]1C(=O)c2cc(OC)ccc2O[C@H]1c1cccc(OC)c1	i	i
Cc1cc(C)cc(N2CC(c3nc(-c4cccc(Cl)c4)no3)CC2=O)c1 (stereo not drawn)	i	i
Cc1ccc(CNC(=O)Cc2csc3ccccc23)cc1	i	i
O=C(Oc1ccccc1)C1O[C@@H]1c1ccccc1 (stereo partly drawn)	i	i
Cc1ccc(NC(=O)Cn2ccn(-c3ccccc3)c(=O)c2=O)cc1	i	i
CC(Sc1nnc(NC(=O)c2cc3ccccc3oc2=O)s1)c1ccccc1 (stereo not drawn)	i	12.6µM
Nc1c(-c2cccc([N+](=O)[O-])c2)nc2ccccn12	i	20µM
N#Cc1c(-c2ccc(C(F)(F)F)cc2)cc(-c2ccccc2)[nH]c1=S	i	i
COc1ccc(CC(=O)NCc2ccc3c(c2)CCN3C(=O)c2ccc(Cl)cc2)cc1OC	i	?
Cc1ccc(C(=O)c2cnc3ccccc3c2-c2ccccc2)cc1	i	i
O=C(CC1SC(=NCCc2ccccc2)N(/N=C/c2cccs2)C1=O)Nc1ccc(Cl)cc1 (stereo not drawn)	i	13µM
SMILES	Cruzain inh Det	Cruzain inh noDet
Cc1ccc2nc3nc(NCC4CCCO4)c(C(=O)NC4CCCC4)cc3c(=O)n2c1 (stereo not drawn)	i	i
COC(=O)c1ccccc1NC(=O)C1=CC(c2ccc(C)cc2)=NS(=O)(=O)N1C	i	?
O=C(CSc1nnc(C2CC2)n1Cc1ccccc1)c1cc2ccccc2o1	i	16µM
N#CC(C#N)=CC1=C2OC(c3ccccc3)=CC(c3ccccc3)=C2CCC1	i	5µM
COC(=O)c1cc(-c2ccc3ccccc3c2)[nH]c(=O)c1C#N	i	i
COc1ccc2nc(N/C(N)=N/C(=S)Nc3cccc(C)c3)nc(C)c2c1	i	?
C=Cc1ccc(Cn2c(=O)cc(C)c3c(C)nn(C)c32)cc1	i	?
CCCCOc1ccc(N2C(=O)CC(N(O)c3ccccc3)C2=O)cc1 (stereo not drawn)	i	20µM
CCCN(CCC)C(=O)c1nn(C)c2c1CSc1ccc(C)cc1-2	i	i
Cc1cc(C)nc(Nc2ccc(N3CCCC3)cc2)n1	i	32µM
O=C(COC(=O)c1cc([N+](=O)[O-])ccc1NCc1ccccc1)NC1CCCc2ccccc21 (stereo not drawn)	i	25.1µM
C[C@@H](C(=O)Nc1ccc2ccccc2c1)[C@@H]1C[C@@]1(C)[C@@H](NC(=O)Oc1ccc(F)cc1)c1ccccc1	i	7.9µM
COc1ccccc1NC(=O)Cn1c(=O)n(CCc2ccccc2)c(=O)c2c3c(sc21)CN(C(C)=O)CC3	i	?
Cc1ccc(N=C2NC(=O)/C(=C\c3cccs3)S2)cc1C	i	25µM
COc1ccc2nc(SCC(=O)NC3CCCc4ccccc43)[nH]c2c1 (stereo not drawn)	14µM	i
OC1CCN(c2c3c(nc4cc(-c5cccc(F)c5)nn24)CCCC3)CC1	i	i
CCOC(=O)c1cc(C)n(CC2CCC(C(=O)Nc3cccc(C)c3)CC2)c1C (stereo not drawn)	i	i
Cc1nn(-c2ccccc2)c(Cl)c1/C=N/Nc1ccc(Cl)c(C(=O)O)c1	i	i
CC1(c2ccc(Cl)cc2)CC(C)(C)N(C(=O)c2cccc(F)c2)c2ccccc21 (stereo not drawn)	i	?
CN(CCO)Cc1ncccc1O	i	i

High-throughput results (PubChem BioAssay)
